This is a sample that favours compounds with a hit; in the whole collection about 19% have one here.
DT40 TDP1 no CPT: qHTS for Inhibitors of human tyrosyl-DNA phosphodiesterase 1 (TDP1): qHTS in cells in absence of CPT. DT40 Tdp1-/- hTDP1 cells, no CPT, ATP luminescence, 48 h. Potency, µM (highest dose often 46.2 µM), most hits filed as inhibitors. actives 15% (n = 420,000); note: nearly all actives have a fitted effect of over 55% in size
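Seeded 400 DT40-hTDP1 cells/well (vehicle DMSO, no 20 nM CPT); pinned compounds; ≥48 hr at 37 °C; CellTiter-Glo luminescence as viability measure.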
TDP1 cell CPT: DT40-hTDP1 cell growth loss with CPT. Potency, µM (doses to about 46.2 µM), actives largely listed as inhibitors. chicken DT40 Tdp1-/-;hTDP1 cells + 20 nM CPT, ATP luminescence, 48 h. actives 12% (n = 420,000); note: nearly all actives have a fitted effect of over 55% in size
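Chicken DT40 Tdp1-/- cells stably complemented with human TDP1 were seeded at 400 cells/well in medium containing 20 nM camptothecin, exposed to pin-transferred compounds, and grown at 37 °C for at least 48 hr. Viability was read as ATP luminescence.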
HT1080-NT tox: kills 2HG-producing HT-1080-NT fibrosarcoma cells; HT-1080-NT fibrosarcoma viability, CellTiter-Glo ATP luminescence, 48 h; Potency, µM (doses to about 46.1 µM), actives largely listed as cytotoxic; actives 1.6% (n = 360,000); AID 686970;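 note: NT is the 2HG producing partner of a matched IDH1 knockdown line; nearly all actives have a fitted effect of over 55% in size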
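Compounds were tested in concentration-response format on HT-1080-NT cells for 48 hours at 37 degrees C. Cell viability came from CellTiter-Glo luminescence; curves were classified by r2, response magnitude and activity.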
HT1080 IDH1KD tx: toxicity to HT-1080 IDH1 knockdown cells (counter line); HT-1080 IDH1 knockdown viability, ATP luminescence, 48 h; Potency, µM (highest dose often 46.1 µM), actives largely listed as cytotoxic; actives 2% (n = 360,000)
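IDH1KD HT-1080 cells, 750/well, RPMI + 5% FBS; compound pinned after 2 h settling; 48 h, 37 °C; CellTiter-Glo luminescence; % activity normalised to DMSO and no-cell wells; curves fitted, classed by r2 and efficacy.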
IL-1B inflam inh: blocks inflammasome-driven IL-1 beta release | activity change, % at 57.5 µM | AID 743279 | THP-1 LPS/ATP IL-1B secretion, AlphaLISA, 16 h; stronger effect = lower value | actives 4.7% (n = 360,000); in the data active = activity change below about -50%; inconclusive = mostly about -30% to -49%
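THP-1 cells pretreated 1 hr with compounds (up to 57.5 uM final), then stimulated with LPS (250 ng/mL final) plus ATP (1.25 mM final); secreted IL-1B measured by AlphaLISA after 16 hr, decreased signal indicating inhibition.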
ELG1 repair inh: inhibitors of ELG1-dependent DNA repair in HEK293T cells; HEK293T ELG1-luciferase reporter, luminescence, 16 h; DNA damage induced by 5-fluorouridine; actives 2.3% (n = 330,000); AID 504467; Potency, µM (titrated, usually from 46.1 µM), usual class: inhibitors; note: nearly all actives have a fitted effect of over 55% in size
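Luminescence from the luciferase reporter, measured 30 min after ONE-Glo reagent at room temperature, was the read-out. Beforehand, 2,000 cells per well were exposed for 16 hr at 37 °C to 5-fluorouridine together with compound or vehicle.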
A number is an active result; 0 = inactive; ? = inconclusive; - = not tested or not shown; [ ] = another dose, or the depositor's remark. Unless noted, calls come from the whole dose curve; as a rule, active = well fitted curve in the direction sought with a large enough effect; inconclusive = small, poorly fitted or top-dose-only effect, or another doubt; inactive = no such curve, though single readings can be large; an effect the other way counts as inactive or inconclusive.

SMILES	DT40 TDP1 no CPT	TDP1 cell CPT	HT1080-NT tox	HT1080 IDH1KD tx	IL-1B inflam inh	ELG1 repair inh
Cc1ccccc1N(CC(=O)NCC1CCCO1)C(=O)CCC(=O)Nc1nccs1 (stereo unspecified)	0	0	0	0	0	0
Cc1ccc(Cl)cc1NC(=O)Cn1nnc2sc3c(c2c1=O)CCC(C(C)(C)C)C3 (stereo unspecified)	4.1µM	7.3µM	-	-	-	-
O=C1CC(c2ccccc2)=C(c2ccccc2)C1c1ccccc1 (stereo unspecified)	?	29µM	0	0	0	-
CN(C)S(=O)(=O)c1ccc(Cl)c(NC(=O)COc2ccccc2[N+](=O)[O-])c1	3.3µM	?	0	0	0	0
Cc1ccc(NC(=O)Cn2c(=O)n(CC3CCCO3)c(=O)c3ccccc32)cc1 (stereo unspecified)	0	0	-	-	-	-
COC1(OC)C(/C=C/c2ccc(C)cc2)C(C#N)(C#N)C1(OC)OC (stereo unspecified)	?	?	?	?	-120	-
COc1ccc(C(=O)CN2Cc3ccccc3C2=N)cc1	18µM	16µM	0	0	0	?
COc1ccccc1/C=C/c1ccnc2ccccc12	14.1µM	?	-	-	-	-
Cn1cc(-c2nnnn2-c2cccc(C(F)(F)F)c2)c(C(F)(F)F)n1	0	0	0	0	0	0
Cc1nn(C(C)C(=O)NC2CCCCCC2)c(=O)c2nn(-c3ccccc3)c(C)c12 (stereo unspecified)	0	0	0	0	0	0
CS(=O)(=O)c1ccc2nc(NC(=O)c3cc4ccccc4o3)sc2c1	?	?	0	0	0	?
CC(=O)Nc1cccc(-c2csc(C(C)(O)c3ccc(F)c(F)c3)n2)c1 (stereo unspecified)	?	?	0	0	0	-
COc1ccc(NC(=O)C2=CC(c3ccco3)=NS(=O)(=O)N2C)cc1OC	0	0	0	0	0	0
Cc1ccc(SCc2[nH]nc3c2C(c2ccco2)C(C#N)=C(N)O3)cc1 (stereo unspecified)	?	?	?	0	0	0
Cc1ccccc1-c1cnc(C(O)c2ccc(Cl)c(F)c2)[nH]1 (stereo unspecified)	0	29µM	0	0	-62	-
COc1cc(NC(=S)N2CCCC2)cc(OC)c1	0	?	0	0	0	0
CCC1CN(C(=O)N2CCC(C(=O)N3CCN(c4ccc(F)cc4)CC3)CC2)c2ccccc2O1 (stereo unspecified)	21µM	13µM	-	-	-	-
Cc1ccc(N=Cc2cccc(O)c2O)c(C)c1	?	20µM	-	-	-	0
O=C(CN(C(=O)CCC(=O)Nc1ccccn1)c1ccccc1F)NCc1ccc2c(c1)OCO2	0	0	0	0	0	0
CCc1cccc2c(C(=O)CN3C(=O)NC4(CCc5ccccc54)C3=O)c[nH]c12 (stereo unspecified)	4.61µM	4.61µM	?	?	-57.7	0
CC1=CC2=NC(=O)/C(=C\c3ccc(-c4cccc(Cl)c4)o3)C(=N)N2O1	2.59µM	4.61µM	10.3µM	8.2µM	0	?
O=C(CSc1nc2ccccc2c(=O)n1Cc1ccco1)c1ccccc1	21µM	16µM	0	?	0	?
CC(Oc1ccc(Cl)cc1Cl)C(=O)NCCC1=CCCCC1 (stereo unspecified)	?	?	0	0	-57	0
CCCC1=Nc2cc(C(=O)N3CCC(C)CC3)ccc2Sc2ccc(C)cc21	0	0	-	-	-	-
COc1cc(C(=O)Nc2ccc3c(c2)N(C(=O)CN2CCN(C)CC2)c2ccccc2CC3)cc(OC)c1OC	0	0	0	?	0	?
SMILES	DT40 TDP1 no CPT	TDP1 cell CPT	HT1080-NT tox	HT1080 IDH1KD tx	IL-1B inflam inh	ELG1 repair inh
CCC(=O)N1Cc2cc(C(=O)NCCOC)nc(-c3cccc(-c4ccc(C#N)cc4)c3)c2[C@H]1CCO	?	0	0	0	0	-
COc1ccc(Br)cc1C(=O)Nc1ccc(NC(=O)c2ccco2)cc1	0	0	0	0	0	?
Cc1cc2nc(C)n(CCCNC(=O)Nc3cccc4ccccc34)c2cc1C	15µM	23µM	0	0	?	?
CNC(=S)N/N=C1\CC(c2ccccc2)Oc2ccccc21 (stereo unspecified)	2.6µM	5.2µM	0	0	0	0
N#CC1=C(N)Oc2cc(N)ccc2C1c1ccc(F)cc1 (stereo unspecified)	?	?	0	?	0	?
Cc1cc(C)cc(N2CCn3c2nc2c3c(=O)n(Cc3c(F)cccc3Cl)c(=O)n2C)c1	0	0	-	-	-	-
CCN1CCN(C(=O)c2sc3ncnc(NCC4CCCO4)c3c2C)CC1 (stereo unspecified)	0	0	-	-	-	-
CC(=O)c1cc(F)c(N2CCN(C(=O)COc3ccccc3F)CC2)cc1C	16.4µM	20.6µM	0	0	0	?
COc1ccc(CCNC(=O)c2cnn(-c3nccc(-c4ccco4)n3)c2C)cc1	0	0[9.04 µM]	-	-	-	-
NC(c1csc(Nc2ccc(C(F)(F)F)cn2)n1)C1CCCCC1 (stereo unspecified)	21µM	23µM	?	18µM	-66	-
CC1CC(C)CN(CCCNC(=O)C2CCCN(c3ncnc4c3nc3n4CCCCC3)C2)C1 (stereo unspecified)	0	0	0	0	0	0
Brc1cc2ccccc2[n+](Cc2ccccc2)c1	12µM	?	?	?	0	0
COc1ccc(C(=O)Nc2cc(-c3nc4ccccc4s3)ccc2OC)cc1	5.17µM	3.26µM	-	-	-	-
CC(C)=CC(=O)Nc1nc2ccc([N+](=O)[O-])cc2s1	0	0	0	0	0	?
O=[N+]([O-])c1cc(-c2nnc(-c3ccccc3)o2)ccc1Oc1ccc(Cl)cc1	0	0	0	0	0	?
O=C(Cn1ncc2c3ccccc3n(Cc3cccc(Cl)c3)c2c1=O)N1CCCCCC1	21µM	18µM	-	-	-	-
O=S(=O)(Nc1ccc2oc3c(c2c1)CCCC3)c1cc(Cl)ccc1Cl	?	0	-	-	-	-
CCCCn1c(CN2CCN(C(=O)OCC)CC2)nc2c1c(=O)n(C)c(=O)n2C	9.2µM	12µM	0	0	0	?
O=C(/C=C/c1ccccc1Br)c1ccc2c(c1)OCO2	23µM	21µM	?	?	0	?
CC(=O)NNC(=O)c1[nH]c2ccc(Br)cc2c1-c1ccccc1	0	0	?	?	0	0
CC(C)(C)c1ccc(/C=N/NC(=O)C2CCCC2)cc1	13µM	21µM	0	0	0	?
Cc1cccc(Cn2cnc3c(nnn3Cc3ccc(F)cc3)c2=O)c1	?	?	0	0	0	0
COc1ccc(C)cc1Nc1cc(C)nc(C)n1	?	0	-	-	-	-

Compound activity as filed in PubChem BioAssay.
